Results from PubChem BioAssay (NCATS).
Values joined by “and” are separate entries in the source; they are usually repeats but may differ in a detail not shown here. Identical values can stand only once. Results filed as inconclusive are left out. Active and inactive are the calls of the source. Unless noted, the call rests on the fitted dose curve; in most records, active means well fitted cell-killing curve with a large enough effect; inconclusive means small, poorly fitted or top-dose-only effect; inactive means flat fitted curve, though single readings scatter.

Legend:
[1] = Cell Viability - LYMP2-006 (AID 978); further: series mostly up to about 92 µM; on the % scale 0 is the no-effect control and ±100 the full control effect; nearly all actives have a fitted effect of over 60% in size
Outline: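 qHTS, 1536-well; 2500 cells/well, 5 hr 37 C; cpd 24 hr 37 C; CellTiter-Glo 30 min RT; luminescence. Tetraoctylammonium bromide pos. ctrl. AC50 via Hill eqn.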

[2] = Cell Viability - LYMP2-007 (AID 979);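 further: cells exposed to compound for 24 h before reading; 0% = DMSO only and the negative end = 92 µM tetraoctylammonium bromide; nearly all actives have a fitted effect of over 60% in size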
Outline: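 Human lymphoblastoid cells (2500/well) were plated in complete medium, incubated 5 hr at 37 C, then exposed to compounds for 24 hr at 37 C. Intracellular ATP was read by CellTiter-Glo luminescence after 30 min at room temperature; AC50 from Hill fits.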

[3] = Cell Viability - LYMP2-010 (AID 981); further: on the % scale 0 is the no-effect control and ±100 the full control effect; nearly all actives have a fitted effect of over 55% in size
Outline: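 Human lymphoblastoid LYMP2-010 cells (2500/well) were preincubated 5 hr at 37 C, then exposed to compounds for 24 hr at 37 C in complete medium. Intracellular ATP was measured by CellTiter-Glo luminescence after 30 min at room temperature; AC50 from Hill-fitted concentration-response.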

[4] = Cell Viability - LYMP2-012 (AID 982);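 further: cellular ATP by luciferase luminescence where a drop means cytotoxicity; cells exposed to compound for one day before reading; 0% = DMSO only and full loss = 92 µM tetraoctylammonium bromide; nearly all actives have a fitted effect of over 55% in size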
[5] = Cell Viability - LYMP2-014 (AID 983);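 further: series mostly up to about 92 µM; plate controls were DMSO only for no effect and 92 µM tetraoctylammonium bromide for full effect; nearly all actives have a fitted effect of over 50% in size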
Outline: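 Human lymphoblastoid cells (2500/well) were pre-incubated 5 hr at 37 C, then exposed to compounds in complete medium for 24 hr at 37 C. Intracellular ATP was read by CellTiter-Glo luminescence after 30 min at room temperature; AC50 from Hill fits.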

[6] = Cell Viability - LYMP2-016 (AID 984); further: on the % scale 0 is the no-effect control and ±100 the full control effect; nearly all actives have a fitted effect of over 55% in size
Outline: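 qHTS, 1536-well: 2500 LYMP2-016 cells/well, 5 hr 37 C, compound added, 24 hr 37 C, CellTiter-Glo 30 min RT, luminescence. Tetraoctylammonium bromide positive control. AC50 via Hill fit.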

[7] = Cell Viability - LYMP2-018 (AID 985);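 further: compound exposure lasted 24 hr at 37 °C; plate controls were DMSO only for no effect and tetraoctylammonium bromide at 92 µM for full effect; nearly all actives have a fitted effect of over 50% in size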
Outline: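 Human lymphoblastoid cells (2500/well) were pre-incubated 5 hr at 37 C, then exposed to compounds for 24 hr at 37 C in complete medium. Viability was read as intracellular ATP by CellTiter-Glo luminescence; AC50 values came from Hill-equation fits.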

[8] = Cell Viability - LYMP2-022 (AID 987);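 further: 0% = DMSO alone and full effect = tetraoctylammonium bromide at 92 µM; nearly all actives have a fitted effect of over 55% in size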
Outline: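 Human lymphoblastoid cells, 2500/well, preincubated 5 hr at 37 C, then exposed to compounds over a concentration range for 24 hr at 37 C in complete medium. Viability read as intracellular ATP by CellTiter-Glo luminescence after 30 min at room temperature; AC50 from Hill fits.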

[9] = Cell Viability - LYMP2-024 (AID 988);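 further: plate controls were DMSO only for no effect and 92 µM tetraoctylammonium bromide for full effect; nearly all actives have a fitted effect of over 60% in size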
Outline: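 Human lymphoblastoid cells (2500/well) in complete medium were preincubated 5 hr at 37 C, then exposed to compounds for 24 hr at 37 C. Intracellular ATP was read by CellTiter-Glo luminescence; AC50 from Hill-equation fits of concentration-response data.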

[10] = Cell Viability - LYMP2-026 (AID 989); further: on the % scale 0 is the no-effect control and ±100 the full control effect; nearly all actives have a fitted effect of over 50% in size
Outline: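 Human lymphoblastoid cells (2500/well) in complete medium were preincubated 5 hr at 37 C, then exposed to compounds for 24 hr at 37 C. Cellular ATP was read by CellTiter-Glo luminescence; AC50 from Hill-equation fits of concentration-response data.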

[11] = Cell Viability - LYMP1-002 - Assay at 24 hr (AID 993); further: on the % scale 0 is the no-effect control and ±100 the full control effect
Outline: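 Human lymphoblastoid LYMP1-002 cells, 2500/well in complete medium, were treated with compounds for 24 h at 37 C; intracellular ATP was read by CellTiter-Glo luminescence. AC50 values came from Hill-equation fits of qHTS concentration-response data.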

[12] = Cell Viability - LYMP1-002 - Assay at 40 hr (AID 994);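 further: 0% = DMSO only and full inhibition = 92 µM tetraoctylammonium bromide; nearly all actives have a fitted effect of over 60% in size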
Outline: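 Human lymphoblastoid cells, 2500/well in complete medium, were preincubated 5 hr at 37 C, then exposed to compounds for 40 hr at 37 C. Intracellular ATP was read by CellTiter-Glo luminescence after 30 min at room temperature; AC50 from Hill-equation fits.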

[13] = qHTS Assay for Identification of Small Molecule Inducers of Hypoxia Response (AID 2120; active means well fitted curve in the direction sought with a large enough effect in the signal ratio, with a control signal flat, not every such curve was filed as active; the % refers to the signal ratio; further: 0% is about no effect)
Outline: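 HRE-beta-lactamase reporter in CellSensor HRE-bla ME-180 cells, 2500 cells/well in Opti-MEM with 0.5% dialyzed FBS; compounds tested as titration series, 17 h at 37 degrees C. CCF4 substrate 2.5 h at room temperature; AC50 from 460/530 nm ratio.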

[14] = molecular target: Estrogen receptor (Homo sapiens) (UniProt P03372); experiment: qHTS assay for small molecule antagonists of estrogen receptor alpha signaling (AID 588513; active means well fitted curve in the direction sought with a large enough effect in the signal ratio, with a control signal flat, not every such curve was filed as active; the % refers to the signal ratio; further: on the % scale 0 is the no-effect control and ±100 the full control effect)
Outline: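 Beta-lactamase reporter, antagonist mode, HEK 293 GripTite cells; 0.5nM E2 stimulus, 18 h, 37 C; CCF4 dye 2 h RT; fluorescence. IC50 and efficacy from Hill fits, normalized to E2 and DMSO.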

[15] = molecular target: Estrogen receptor (Homo sapiens) (UniProt P03372); experiment: qHTS assay for small molecule agonists of estrogen receptor alpha signaling (AID 588514; calls by dose curve;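 further: 0% = vehicle only and 100% = reference agonist; nearly all actives have a fitted effect of over 70% in size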)
Outline: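 ER-alpha-UAS-bla GripTite HEK 293 cells in medium with 2% charcoal/dextran-treated FBS were treated with compound titrations at 37 C for 18 hrs; beta-lactamase reporter read by CCF4 fluorescence after 2 hrs at RT.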

[16] = molecular target: Bile acid receptor (Homo sapiens) (UniProt Q96RI1); experiment: qHTS assay for small molecule antagonists of farnesoid X receptor signaling (AID 588526; calls by dose curve; further: on the % scale 0 is the no-effect control and ±100 the full control effect)
Outline: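 Beta-lactamase reporter antagonist mode: HEK293T FXR-UAS-bla cells, titrated compound, CDCA stimulation, 16 h 37 C, CCF4 dye 2 h RT. Data normalized to CDCA 50 uM and DMSO; Hill-fit IC50.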

[17] = molecular target: Bile acid receptor (Homo sapiens) (UniProt Q96RI1); experiment: qHTS assay for small molecule agonists of farnesoid X receptor signaling (AID 588527; calls by dose curve;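 further: series mostly up to about 77 µM; 0% = vehicle basal and 100% = reference agonist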); settings: HEK293T FXR-UAS-bla, beta-lactamase ratio, 16 h; activation: stronger effect = higher value
Outline: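 FXR-UAS-bla HEK293T cells (10% dialyzed FBS) preincubated 5-7 h at 37 C, then compounds at up to 92 uM for 16 h at 37 C. CCF4 beta-lactamase read-out after 2 h RT. Normalized to chenodeoxycholic acid (100 uM) and DMSO; Hill fit gave EC50 and efficacy.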

[18] = molecular target: Glucocorticoid receptor (Homo sapiens) (UniProt P04150); experiment: qHTS assay for small molecule antagonists of glucocorticoid receptor signaling (AID 588533; active means well fitted inhibition curve with a large enough effect in the signal ratio, with a control signal flat, not every such curve was filed as active; the % refers to the signal ratio;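 further: cells stimulated with 2 nM dexamethasone as agonist; on the % scale 0 is the no-effect control and ±100 the full control effect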)
Outline: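 Antagonist-mode qHTS: compound titrations added to GRE-bla HeLa cells, then dexamethasone 2 nM final; 18 h, 37 C. CCF4 FRET fluorescence normalized to dexamethasone and DMSO; IC50 from Hill fit.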

[19] = molecular target: Peroxisome proliferator-activated receptor gamma (Homo sapiens) (UniProt P37231); experiment: qHTS assay for small molecule agonists of peroxisome proliferator-activated receptor gamma signaling (AID 588536; active means well fitted curve in the direction sought with a large enough effect in the signal ratio, with a control signal flat, not every such curve was filed as active; the % refers to the signal ratio;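 further: 0% = DMSO basal wells and 100% = rosiglitazone at 2 µM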)
Outline: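 GeneBLAzer PPAR-gamma-UAS-bla HEK293 cells in 1% charcoal/dextran-treated FBS medium were treated 16 h at 37 C with compounds. Beta-lactamase activity was read by CCF4 ratio (460/530 nm). Response was normalized to 2 uM rosiglitazone (100%) and DMSO, then Hill-fitted for EC50 and efficacy.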

[20] = molecular target: Vitamin D3 receptor (Homo sapiens) (UniProt P11473); experiment: qHTS assay for small molecule antagonists of vitamin D receptor signaling (AID 588541; calls by dose curve)
Outline: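 Antagonist-mode beta-lactamase reporter assay: HEK293T VDR-UAS-bla cells were exposed to titrated compound alongside 1-alpha,25-dihydroxyvitamin D3 at 3 nM final for 16 h. Values were normalized to the 50 nM agonist control and DMSO basal, with IC50 and efficacy from Hill equation fits.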

[21] = molecular target: Vitamin D3 receptor (Homo sapiens) (UniProt P11473); experiment: qHTS assay for small molecule agonists of vitamin D receptor signaling (AID 588543; calls by dose curve;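 further: 0% = DMSO basal and 100% = reference agonist control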)
Outline: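 β-lactamase reporter, VDR-UAS-bla HEK293T, agonist mode. Cells plated 5 h at 37 °C, compound titration 16 h at 37 °C, CCF4 dye 2 h RT, ratio 460/530 nm. Hill fit → EC50, efficacy vs 50 nM 1α,25-(OH)2D3.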

[22] = qHTS assay for small molecule agonists of retinoid X receptor alpha signaling (AID 588544; calls by dose curve;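 on activation: 0% = DMSO basal wells and 100% = reference agonist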); settings: HEK293T RXRa-UAS-bla, beta-lactamase reporter, 18 h; 530 nm emission
[23] = molecular target: Retinoic acid receptor RXR-alpha (Homo sapiens) (UniProt P19793); experiment: as above
Retinoic acid receptor RXR-alpha (Homo sapiens), sequence (P19793 whole entry, looked up): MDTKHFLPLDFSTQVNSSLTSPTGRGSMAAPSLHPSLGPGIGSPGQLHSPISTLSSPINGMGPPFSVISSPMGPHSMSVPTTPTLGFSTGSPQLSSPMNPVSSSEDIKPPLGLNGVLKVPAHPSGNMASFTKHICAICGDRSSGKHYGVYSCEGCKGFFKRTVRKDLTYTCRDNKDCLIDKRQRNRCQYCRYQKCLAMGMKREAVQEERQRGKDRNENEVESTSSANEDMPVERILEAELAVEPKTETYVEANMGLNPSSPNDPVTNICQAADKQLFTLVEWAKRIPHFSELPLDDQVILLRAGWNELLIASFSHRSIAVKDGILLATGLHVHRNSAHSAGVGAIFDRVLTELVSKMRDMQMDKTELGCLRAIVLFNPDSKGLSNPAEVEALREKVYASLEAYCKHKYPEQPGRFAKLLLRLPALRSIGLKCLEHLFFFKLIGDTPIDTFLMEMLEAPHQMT

Estrogen receptor (Homo sapiens), sequence (P03372 whole entry, looked up): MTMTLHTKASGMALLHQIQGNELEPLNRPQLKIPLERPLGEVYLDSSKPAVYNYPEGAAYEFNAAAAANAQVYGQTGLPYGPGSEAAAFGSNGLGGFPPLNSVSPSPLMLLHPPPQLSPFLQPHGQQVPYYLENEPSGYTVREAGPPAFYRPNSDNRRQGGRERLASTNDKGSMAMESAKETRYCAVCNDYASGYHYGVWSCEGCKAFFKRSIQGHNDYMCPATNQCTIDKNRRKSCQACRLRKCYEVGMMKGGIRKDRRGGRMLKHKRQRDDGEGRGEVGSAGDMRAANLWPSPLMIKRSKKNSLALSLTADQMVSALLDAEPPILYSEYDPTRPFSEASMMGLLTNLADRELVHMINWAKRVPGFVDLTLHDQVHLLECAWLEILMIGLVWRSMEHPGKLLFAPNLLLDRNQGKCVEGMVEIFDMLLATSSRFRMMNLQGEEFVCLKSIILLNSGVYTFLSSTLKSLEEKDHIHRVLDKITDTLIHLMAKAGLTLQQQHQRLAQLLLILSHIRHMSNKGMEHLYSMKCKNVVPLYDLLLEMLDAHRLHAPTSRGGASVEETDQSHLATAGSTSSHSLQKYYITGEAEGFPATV
Bile acid receptor (Homo sapiens), sequence (Q96RI1 whole entry, looked up): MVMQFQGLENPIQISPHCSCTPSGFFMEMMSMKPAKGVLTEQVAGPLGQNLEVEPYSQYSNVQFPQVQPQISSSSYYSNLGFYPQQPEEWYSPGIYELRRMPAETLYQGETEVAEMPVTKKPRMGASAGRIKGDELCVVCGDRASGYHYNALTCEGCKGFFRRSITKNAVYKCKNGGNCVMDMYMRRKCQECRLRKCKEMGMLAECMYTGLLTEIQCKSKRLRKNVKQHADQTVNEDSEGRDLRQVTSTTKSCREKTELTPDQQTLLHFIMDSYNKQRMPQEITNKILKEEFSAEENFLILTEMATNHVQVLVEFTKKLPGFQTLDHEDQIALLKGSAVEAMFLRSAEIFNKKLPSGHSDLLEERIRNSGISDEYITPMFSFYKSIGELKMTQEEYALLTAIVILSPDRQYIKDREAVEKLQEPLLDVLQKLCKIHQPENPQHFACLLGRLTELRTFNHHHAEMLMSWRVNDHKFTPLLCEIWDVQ
Vitamin D3 receptor (Homo sapiens), sequence (P11473 whole entry, looked up): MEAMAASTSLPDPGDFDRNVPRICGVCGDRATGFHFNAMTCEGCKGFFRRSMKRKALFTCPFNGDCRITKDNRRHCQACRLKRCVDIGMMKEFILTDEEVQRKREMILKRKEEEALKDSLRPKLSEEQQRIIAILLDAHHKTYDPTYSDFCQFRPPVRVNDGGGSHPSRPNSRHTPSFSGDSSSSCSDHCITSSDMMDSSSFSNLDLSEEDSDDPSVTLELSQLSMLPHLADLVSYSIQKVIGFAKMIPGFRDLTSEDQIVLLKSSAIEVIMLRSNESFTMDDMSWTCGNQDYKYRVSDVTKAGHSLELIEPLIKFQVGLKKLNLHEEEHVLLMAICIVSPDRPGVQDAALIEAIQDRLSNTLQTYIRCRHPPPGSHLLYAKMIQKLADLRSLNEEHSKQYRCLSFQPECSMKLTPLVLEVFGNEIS
Glucocorticoid receptor (Homo sapiens), sequence (P04150 whole entry, looked up): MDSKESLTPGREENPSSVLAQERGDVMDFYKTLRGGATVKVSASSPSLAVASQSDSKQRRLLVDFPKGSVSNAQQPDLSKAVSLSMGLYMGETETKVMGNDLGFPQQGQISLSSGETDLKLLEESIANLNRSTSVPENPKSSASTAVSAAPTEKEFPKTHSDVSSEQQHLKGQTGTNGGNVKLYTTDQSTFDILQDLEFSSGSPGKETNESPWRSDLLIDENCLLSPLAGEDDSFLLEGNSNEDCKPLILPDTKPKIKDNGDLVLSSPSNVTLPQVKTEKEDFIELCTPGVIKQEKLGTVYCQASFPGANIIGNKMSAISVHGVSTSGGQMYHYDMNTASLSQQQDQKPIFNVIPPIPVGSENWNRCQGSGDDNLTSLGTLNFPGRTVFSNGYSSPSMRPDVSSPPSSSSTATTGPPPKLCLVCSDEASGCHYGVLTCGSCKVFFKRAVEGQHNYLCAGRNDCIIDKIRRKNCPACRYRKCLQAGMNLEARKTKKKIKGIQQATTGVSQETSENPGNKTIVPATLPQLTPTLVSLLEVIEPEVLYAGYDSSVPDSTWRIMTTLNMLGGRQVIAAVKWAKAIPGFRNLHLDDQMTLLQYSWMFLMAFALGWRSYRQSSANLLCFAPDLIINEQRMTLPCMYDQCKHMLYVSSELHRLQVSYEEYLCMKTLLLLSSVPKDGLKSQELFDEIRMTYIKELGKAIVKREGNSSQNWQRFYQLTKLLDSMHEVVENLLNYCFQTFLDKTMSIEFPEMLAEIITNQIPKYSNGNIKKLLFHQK
Peroxisome proliferator-activated receptor gamma (Homo sapiens), sequence (P37231 whole entry, looked up): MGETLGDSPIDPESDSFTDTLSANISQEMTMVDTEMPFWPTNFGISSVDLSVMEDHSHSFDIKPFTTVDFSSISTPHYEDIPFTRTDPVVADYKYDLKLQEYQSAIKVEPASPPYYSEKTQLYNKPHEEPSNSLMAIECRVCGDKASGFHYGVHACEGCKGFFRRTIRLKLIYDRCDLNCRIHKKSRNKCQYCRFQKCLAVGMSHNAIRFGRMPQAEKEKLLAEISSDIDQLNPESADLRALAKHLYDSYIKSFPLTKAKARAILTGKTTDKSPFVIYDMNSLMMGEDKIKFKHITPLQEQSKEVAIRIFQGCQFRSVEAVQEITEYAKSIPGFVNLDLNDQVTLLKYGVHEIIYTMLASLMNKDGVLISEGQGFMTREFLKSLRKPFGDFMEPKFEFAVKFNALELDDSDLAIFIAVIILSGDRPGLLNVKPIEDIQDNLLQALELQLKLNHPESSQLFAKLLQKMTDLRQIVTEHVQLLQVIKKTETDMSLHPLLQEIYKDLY

COC(=O)c1ccccc1C(=O)OC
inactive: outcome [1] | outcome [2] | Potency [3] | outcome [4] | outcome [5] | outcome [6] | outcome [7] | outcome [8] | outcome [9] | outcome [10] | outcome [11] | Potency [12] | outcome [13] | Potency [14] | Potency [15] | Potency [16] | activation [17] -0.299% and -2.92% | Potency [18] | outcome [19] | outcome [20] | Potency [21] | outcome [23]
-8.66%: max response [22]
